According to PubChem BioAssay (EPA / NIEHS):
Results filed as inconclusive are left out. Active and inactive are the calls of the source. How the source made its calls, unless noted: active means hit-call score of the fitted dose curve at least 0.9, where 1 is the maximum; inactive means score below 0.9.

Tests used:
[1] = CCTE_Shafer_MEA_acute_burst_number: CCTE's Neural Acute Assay for Single-Electrode Bursts, Shafer Lab (AID 2284013)
Procedure, shortened: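 Rat cortical cultures, DIV 13/15; 40 min baseline, then 40 min with compound 0.03-40 uM, 37 C. Spikes: 300-5000 Hz band-pass, threshold 8x rms noise. Readout = % change in single-electrode bursts vs baseline, loss-of-signal fit.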

[2] = CCTE_Shafer_MEA_acute_per_burst_spike_number_mean: CCTE's Neural Acute Assay for Average Number of Spikes Per Burst, Shafer Lab (AID 2284015);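 further: hits are decreases in mean spikes per burst versus baseline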
Procedure, shortened: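 Rat primary cortical neurons on 48-well MEAs (DIV 13 or 15) were treated with 0.03-40 uM compound at 37 C. Mean spikes per burst over 40 min were recorded before and after exposure and expressed as percent change from baseline, relative to DMSO.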

[3] = CCTE_Shafer_MEA_acute_interburst_interval_mean: CCTE's Neural Acute Assay for Mean Interburst Interval, Shafer Lab (AID 2284016);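 further: percent change of mean interburst interval versus each well's own pre-dose baseline; curves fitted for decrease in interburst interval relative to DMSO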
Procedure, shortened: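 Rat primary cortical neurons on 48-well MEAs at DIV 13 or 15 were exposed acutely to 0.03-40 uM. Spikes detected at 8x rms noise, 37 C. Mean interburst interval from 40 min recordings expressed as percent change from 40 min pre-treatment baseline.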

[4] = CCTE_Shafer_MEA_acute_burst_percentage_mean: CCTE's Neural Acute Assay for Percentage of Spikes in a Burst, Shafer Lab (AID 2284017);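 on AC50: curve fitted for loss of signal so potency reflects decreased burst percentage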
Procedure, shortened: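 Primary rat cortical neurons on 48-well MEA plates, treated on DIV 13 or 15 at 0.03-40 uM. Spikes detected at 8x rms noise at 37C; percent change from 40-min baseline to 40-min post-dose recording, fitted versus DMSO.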

[5] = CCTE_Shafer_MEA_acute_burst_percentage_std: CCTE's Neural Acute Assay for Standard Deviation of Burst Percentage, Shafer Lab (AID 2284018);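 further: fitted in the negative direction so actives lower burst percentage SD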
Procedure, shortened: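 Primary rat cortical neurons on 16-electrode MEA wells were recorded 40 min at baseline (DIV 13 or 15), then 40 min after compound (0.03-40 uM), at 37 C. Well value is SD across electrodes of spikes-in-bursts/total spikes; endpoint is percent change, DMSO-referenced.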

[6] = CCTE_Shafer_MEA_acute_per_network_burst_spike_number_mean: CCTE's Neural Acute Assay for Average Number of Spikes in a Network Burst, Shafer Lab (AID 2284019);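 on AC50: curve fitted for loss of signal so actives reduce spikes per network burst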
Procedure, shortened: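 Primary rat cortical neurons on 16-electrode MEA wells, DIV 13 or 15, 37 C; 40-min baseline then 40-min recording with compound (0.03-40 uM). Spikes per network burst (total spikes/number of bursts) expressed as percent change from baseline, DMSO reference.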

[7] = CCTE_Shafer_MEA_acute_per_network_burst_spike_number_std: CCTE's Neural Acute Assay for Standard Deviation of Number of Spikes in a Network Burst, Shafer Lab (AID 2284020);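 further: fitted for decrease in spike-number SD versus DMSO so actives lower it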
Procedure, shortened: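 Primary rat cortical neurons on 48-well MEAs (16 electrodes/well) recorded at DIV 13 or 15: 40-min baseline, then 40 min with compound (0.03-40 uM), 37 C. Value is percent change in SD of spikes per network burst, relative to DMSO.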

[8] = CCTE_Shafer_MEA_acute_per_network_burst_electrodes_number_mean: CCTE's Neural Acute Assay for Mean Number of Electrodes in a Network Burst, Shafer Lab (AID 2284021);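 further: curves fitted for decreases only so hits reduce electrodes per burst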
Procedure, shortened: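 Primary rat cortical networks, mwMEA, 37 C. 20 min stabilization, 40 min baseline, compound 0.03-40 uM, 40 min re-record. Wells need >=10 active electrodes; percent change per well, negative fitting direction.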

[9] = CCTE_Shafer_MEA_acute_network_burst_percentage: CCTE's Neural Acute Assay for Percentage of Network Bursts, Shafer Lab (AID 2284022);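 further: curves fitted for loss so actives lower network burst percentage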
Procedure, shortened: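 Readout is the fraction of spikes falling in network bursts, expressed as per-well percent change from a 40-min pre-exposure baseline. Primary rat cortical neurons on MEA were exposed to 0.03-40 uM compound on DIV 13 or 15 and recorded for 40 min at 37 C.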

[10] = CCTE_Shafer_MEA_acute_cross_correlation_area: CCTE's Neural Acute Assay for Area of Cross Correlation, Shafer Lab (AID 2284024);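 further: area under pooled inter-electrode spike cross-correlation near zero lag as percent change from own baseline; curves fitted for loss of cross-correlation area so actives lower synchrony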
Procedure, shortened: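 Plates equilibrated 20 min at 37 C, then 40 min baseline was recorded, compound was added (0.03-40 uM), and a further 40 min was recorded. Wells needed ≥10 active electrodes (≥5 spikes/min) on exposure day.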

[11] = CCTE_Shafer_MEA_acute_cross_correlation_HWHM: CCTE's Neural Acute Assay for Cross Correlation at Half Width at Half Maximum, Shafer Lab (AID 2284026);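 further: percent change per well from pre-dose baseline in spike cross-correlogram half width; hits are a decrease in cross-correlogram half width relative to DMSO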
Procedure, shortened: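 Rat cortical neuron cultures on microelectrode arrays were equilibrated 20 min at 37 C, recorded 40 min at baseline, then 40 min after compound addition (0.03-40 uM, ≥3 wells). Spikes were detected at 8x rms noise after 300-5000 Hz band-pass filtering.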

[12] = CCTE_Shafer_MEA_acute_synchrony_index: CCTE's Neural Acute Assay for Synchrony, Shafer Lab (AID 2284027);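 further: fitted for loss of signal so actives lower synchrony relative to DMSO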
Procedure, shortened: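 Readout is percent change in the unitless network synchrony index (0 low, 1 high) between a 40-min baseline and a 40-min recording in compound. Cultures were primary rat cortical neurons on MEAs, treated at 0.03-40 uM on DIV 13 or 15.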

[13] = CCTE_Deisenroth_AIME_384WELL_CTox_Active: Cytotoxicity Assessment (CTOX) in CCTE's 384-well Estrogen Receptor Transactivation Assay with AIME metabolic competence (metabolism positive), Deisenroth Lab (AID 2284037; active means hit-call score of the fitted dose curve at least 0.9, where 1 is the maximum;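 further: chemicals first conditioned 2 h by alginate-bound induced rat liver S9 before cells; activity means signal loss indicating cell death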)
Procedure, shortened: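 VM7Luc4E2 breast cells received medium pre-incubated 2 h with chemical over alginate microspheres holding induced male Sprague Dawley rat liver S9; viability read 24 h later by protease-substrate fluorescence. Loss of signal, bidirectional fit, 0.002–200 uM.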

[14] = CCTE_Harrill_HTTr_Apoptosis_MCF7: CCTE's 6-hour Apoptosis Assessment for the High-Throughput Transcriptomics (HTTr) Platform, in MCF-7 cells cultured in DMEM + 10% fetal bovine serum, Harrill Lab (AID 2284011)
Procedure, shortened: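 MCF-7 (DMEM + 10% FBS), 384-well; 8-pt dilution series, 6 h chemical exposure; caspase-3/7 activation via CellEvent Caspase 3/7 Green, HCI; bidirectional fit vs DMSO.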

[15] = CCTE_Harrill_HTTr_CellCount_MCF7: CCTE's Cell Proliferation Assessment for the High-Throughput Transcriptomics (HTTr) Platform, Harrill Lab (AID 2284012; active means hit-call score of the fitted dose curve at least 0.9, where 1 is the maximum;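 further: count of Hoechst-stained nuclei per well by high-content imaging in MCF-7 cells; cells exposed to compound for six hours; intended direction is loss of nuclei count meaning fewer cells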)
Procedure, shortened: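 Chemicals in eight-point dilution series are added to MCF-7 cells for six hours, nuclei are stained with Hoechst and imaged, and per-well nuclei counts are fitted in both directions relative to DMSO controls.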

[16] = molecular target: Estrogen receptor (Homo sapiens) (UniProt P03372); experiment: CCTE_Deisenroth_AIME_384WELL_LUC_Active: CCTE's 384-well Estrogen Receptor Transactivation Assay with AIME metabolic competence (ERTA luciferase; metabolism positive), Deisenroth Lab (AID 2284030; active means hit-call score of the fitted dose curve at least 0.9, where 1 is the maximum)
Procedure, shortened: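 AIME metabolism-positive mode: chemicals 0.002 - 200 uM, 2 h with alginate-bound PB/BNF-induced rat S9 → medium to VM7Luc4E2 ERTA, 24 h → luciferase. Positive fit vs 17beta-estradiol; n=4 typical.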

[17] = molecular target: Estrogen receptor (Homo sapiens) (UniProt P03372); experiment: CCTE_Deisenroth_AIME_384WELL_LUC_Inactive: CCTE's 384-well Estrogen Receptor Transactivation Assay without AIME metabolic competence (ERTA luciferase; metabolism negative), Deisenroth Lab (AID 2284038; active means hit-call score of the fitted dose curve at least 0.9, where 1 is the maximum;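 further: hits raise estrogen receptor luciferase signal so potencies reflect agonists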)
Procedure, shortened: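 Metabolism-negative mode: chemicals (10-point, 0.002–200 uM) held 2 h with alginate-water microspheres, then conditioned medium applied to VM7Luc4E2 cells for 24 h. Luciferase induction referenced to 17beta-estradiol.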

[18] = CCTE_Deisenroth_AIME_384WELL_CTox_Inactive: Cytotoxicity Assessment (CTOX) in CCTE's 384-well Estrogen Receptor Transactivation Assay without AIME metabolic competence (metabolism negative), Deisenroth Lab (AID 2284039; active means hit-call score of the fitted dose curve at least 0.9, where 1 is the maximum;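 further: cell viability via live-cell protease substrate cleaved to fluorescent probe; cells exposed 24 h to medium preincubated 2 h with alginate-water beads without S9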)
Procedure, shortened: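 VM7Luc4E2 cells, metabolism-negative arm: test chemicals (0.002–200 uM, 10 points) pre-incubated 2 h with alginate-water microspheres, then medium transferred to cells for 24 h. Viability read as protease-substrate cleavage to fluorescent probe; loss-of-signal, bidirectional fitting.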

[19] = CCTE_Shafer_MEA_dev_firing_rate_mean: CCTE's Neural Network Formation Assay for Mean Firing Rate, Shafer Lab (AID 2284031);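 further: AUC of well mean spike rate recorded on DIV 5 7 9 and 12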
Procedure, shortened: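 Rat primary cortical neurons were seeded on multielectrode arrays and treated from plating through day 12, with redosing at each feed. Spontaneous spiking was recorded four times; mean firing rate AUC was fitted downward against DMSO.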

[20] = CCTE_Shafer_MEA_dev_per_burst_spike_percent: CCTE's Neural Network Formation Assay for Percent of Spikes in a Burst, Shafer Lab (AID 2284032)
Procedure, shortened: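 Rat primary cortical neurons on 16-electrode MEA wells, dosed from plating day 0 for 12 days with renewal on DIV 5 and 9; spikes-in-bursts percentage averaged over bursting electrodes, collapsed as AUC across days 5, 7, 9, 12; loss direction versus DMSO.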

Measured: AC50

Estrogen receptor (Homo sapiens), sequence (P03372 whole entry, looked up): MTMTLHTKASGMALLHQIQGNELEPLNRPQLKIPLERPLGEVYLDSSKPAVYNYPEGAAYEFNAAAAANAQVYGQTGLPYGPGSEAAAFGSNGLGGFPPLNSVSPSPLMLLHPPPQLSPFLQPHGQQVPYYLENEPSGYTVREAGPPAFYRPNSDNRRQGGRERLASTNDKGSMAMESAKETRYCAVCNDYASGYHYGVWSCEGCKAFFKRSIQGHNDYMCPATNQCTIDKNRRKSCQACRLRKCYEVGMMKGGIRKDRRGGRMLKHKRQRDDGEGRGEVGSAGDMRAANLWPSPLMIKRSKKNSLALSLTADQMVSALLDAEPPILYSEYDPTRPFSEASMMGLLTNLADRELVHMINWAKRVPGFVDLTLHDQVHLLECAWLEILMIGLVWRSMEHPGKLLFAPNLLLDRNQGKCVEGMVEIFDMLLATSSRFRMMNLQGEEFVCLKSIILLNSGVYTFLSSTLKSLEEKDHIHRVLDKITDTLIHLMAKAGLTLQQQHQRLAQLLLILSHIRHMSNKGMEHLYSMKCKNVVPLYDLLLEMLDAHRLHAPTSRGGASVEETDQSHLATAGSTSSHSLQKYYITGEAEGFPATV

Nc1cc([N+](=O)[O-])ccc1O
active: [2] 25100 nM | [4] 23700 nM | [6] 40.3 nM | [7] 226 nM | [9] 15000 nM | [11] 24400 nM | [12] 22600 nM
inactive: [1] | [3] | [5] | [8] | [10]

OC1OC[C@@H](O)[C@H](O)[C@H]1O (stereo partly drawn)
active: [5] 1210 nM
not listed: [14] | [15] | [16] | [17] | [18] | [19] | [20]
inactive: all other assays above

Cc1ccc(O)c(C(C)(C)C)c1
inactive: [14] | [15] | [13]

OCCOCCOCCOCCO
inactive: [14] | [15] | [13] | [18]
active: [16] 0.342 nM | [17] 1.71 nM

CC(=O)OCCOC(C)=O
inactive: [14] | [15] | [16] | [13] | [17] | [18]

NCCCCCCN
inactive: [14] | [13] | [18]

C[C@H]1C[C@@H]2[C@H]([C@@H](O)C[C@@]3(C)[C@H]2CC[C@]3(O)C(=O)CO)[C@@]2(C)C=CC(=O)C=C12
active: [1] 3 nM | [10] 4.5 nM
not listed: [13] | [15] | [16] | [17] | [18] | [19] | [20]
inactive: all other assays above

O=C(O)c1ccc([N+](=O)[O-])cc1
inactive: [14] | [13] | [18]

CC1(C)C(=O)N(Br)C(=O)N1Cl
inactive: [13] | [18]

O=C(O)Cc1cccc2ccccc12
inactive: [14] | [15] | [13]

CN(C)C(=N)N=C(N)N
not listed: [13] | [15] | [16] | [17] | [18]
inactive: all other assays above

O=C(O)c1ccc(C(=O)O)cc1
inactive: [14] | [18]

CC(=O)OCCC(C)CC(C)(C)C (stereo not drawn)
not listed: [13] | [14] | [15] | [16] | [17] | [18] | [19] | [20]
inactive: all other assays above
